Source: the supplement of paper PMC10849652
Targets with a hit are over-represented here; the source holds about 8,800 in all. About 0.5% of all pairs of compound and target were hits. Unmarked numbers belong to inactive results.

Experiments:
Test in all cases: log2 fold change, soluble protein after heating vs DMSO (PISA); higher = thermal stabilisation; K562 lysate, 10 uM; active = over 0.2 and 3.5 SD of the protein, either way, in both replicates (recomputed)
[1] = compound: C=CC(=O)N1CCC[C@@H](n2nc(-c3ccc(Oc4ccccc4)cc3)c3c(N)ncnc32)C1 [ibrutinib]
Method in brief: (§1)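 Thermal stability, expressed as log-two fold change relative to solvent controls, is given from duplicates. Crude K562 extract in PBS pH 7.4 with 1 mM MgCl2, at 1 mg/mL protein, was treated with 10 μM compound for 30 min and heated in aliquots for 3 min across 48°C-58°C. After pooling, adjustment to 0.5% NP-40 at 4°C and centrifugation at 21,000xg for 90 min, supernatant protein was measured by TMTpro 16plex LC-MS/MS with channel sums equalised.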

[2] = compound: CC(=O)c1cnc2ccc(-c3cc(Cl)c(O)c(Cl)c3)nc2c1N[C@H]1CC[C@H](CN(C)C)CC1
Method in brief: as §1

[3] = compound: CC(C)(C)Cn1c(N)nc2ccc(-c3[nH]c(C(C)(C)C)nc3-c3ccc(F)cc3)nc21 [ralimetinib]
Method in brief: as §1

[4] = compound: CC(C)(O)CC(=O)NCCn1ccc2ncnc(Nc3ccc(Oc4cccc(C(F)(F)F)c4)c(Cl)c3)c21
Method in brief: as §1

[5] = compound: CC(C)C1=C2N=C(C=C(N2N=C1)NCC3=CC=CC=C3)NCCCCCCN
Method in brief: as §1

[6] = compound: CC1=C(C(CC(=O)N1)C2=CC=C(C=C2)C(F)(F)F)C(=O)NC3=C(C=C4C(=C3)C=NN4)F
Method in brief: as §1

[7] = compound: CC1=C(C2=C(C=C1)C(=O)C3=CC=CC=C3N2CCCN)C
Method in brief: as §1

[8] = compound: CC1=C(C=C(C=C1)NC(=O)C2=CC(=CC=C2)C(C)(C)C#N)NC3=CC4=C(C=C3)N=CN(C4=O)C
Method in brief: as §1

[9] = compound: CC1=C(C=C(C=C1)NC(=O)C2=CC(=CC=C2)N(C)C)NC(=O)C3=CC=C(C=C3)O
Method in brief: as §1

[10] = compound: CC1=CC=C(C=C1)SC2=C3C=C(SC3=CN=C2)C(=O)N
Method in brief: as §1

[11] = compound: CCCS(=O)(=O)Nc1ccc(F)c(C(=O)c2c[nH]c3ncc(-c4ccc(Cl)cc4)cc23)c1F [vemurafenib]
Method in brief: as §1

[12] = compound: CCCS(=O)(=O)Nc1ccc(F)c(C(=O)c2c[nH]c3ncc(Cl)cc23)c1F
Method in brief: as §1

[13] = compound: CCN(CCCOc1ccc2c(Nc3cc(CC(=O)Nc4cccc(F)c4)[nH]n3)ncnc2c1)CCOP(=O)(O)O [barasertib]
Method in brief: as §1

[14] = compound: CC[C@@H]1C(=O)N(C)c2cnc(Nc3ccc(C(=O)NC4CCN(C)CC4)cc3OC)nc2N1C1CCCC1
Method in brief: as §1

[15] = compound: CC[C@@H]1C(=O)N(C)c2cnc(Nc3ccc(C(=O)N[C@H]4CC[C@H](N5CCN(CC6CC6)CC5)CC4)cc3OC)nc2N1C(C)C [volasertib]
Method in brief: as §1

[16] = compound: CCn1c(C(=O)N(C2CC2)C2CC2)cc2c3c(ncn3C)c(Nc3cc(C)n(C)n3)nc21
Method in brief: as §1

[17] = compound: CCn1cc(-c2ccnc3[nH]c(-c4cccc(CN(C)C)c4)cc23)c(-c2ccc(NC(=O)N(C)C)cc2)n1
Method in brief: as §1

[18] = compound: CN1CCC(CNc2ccc3ncc(-c4cccc(OC(F)(F)F)c4)n3n2)CC1
Method in brief: as §1

[19] = compound: CN1CCN(CCOc2cc(OC3CCOCC3)c3c(Nc4c(Cl)ccc5c4OCO5)ncnc3c2)CC1 [saracatinib]
Method in brief: as §1

[20] = compound: CN1CCN(c2nc(C3=C(c4c[nH]c5ccccc45)C(=O)NC3=O)c3ccccc3n2)CC1 [sotrastaurin]
Method in brief: as §1

UniProt P16219, sequence (P16219 whole entry, looked up): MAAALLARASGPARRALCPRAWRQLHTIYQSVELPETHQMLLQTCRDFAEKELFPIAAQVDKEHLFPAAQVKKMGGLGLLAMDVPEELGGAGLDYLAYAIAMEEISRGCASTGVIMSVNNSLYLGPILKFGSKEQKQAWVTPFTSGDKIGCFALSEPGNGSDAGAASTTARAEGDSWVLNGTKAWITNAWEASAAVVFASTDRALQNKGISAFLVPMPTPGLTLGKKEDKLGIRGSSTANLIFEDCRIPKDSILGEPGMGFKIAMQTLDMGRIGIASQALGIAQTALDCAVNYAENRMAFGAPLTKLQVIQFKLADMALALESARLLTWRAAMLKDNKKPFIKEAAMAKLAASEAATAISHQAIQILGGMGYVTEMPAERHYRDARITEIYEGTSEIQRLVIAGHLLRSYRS
UniProt P51825, sequence (P51825 whole entry, looked up): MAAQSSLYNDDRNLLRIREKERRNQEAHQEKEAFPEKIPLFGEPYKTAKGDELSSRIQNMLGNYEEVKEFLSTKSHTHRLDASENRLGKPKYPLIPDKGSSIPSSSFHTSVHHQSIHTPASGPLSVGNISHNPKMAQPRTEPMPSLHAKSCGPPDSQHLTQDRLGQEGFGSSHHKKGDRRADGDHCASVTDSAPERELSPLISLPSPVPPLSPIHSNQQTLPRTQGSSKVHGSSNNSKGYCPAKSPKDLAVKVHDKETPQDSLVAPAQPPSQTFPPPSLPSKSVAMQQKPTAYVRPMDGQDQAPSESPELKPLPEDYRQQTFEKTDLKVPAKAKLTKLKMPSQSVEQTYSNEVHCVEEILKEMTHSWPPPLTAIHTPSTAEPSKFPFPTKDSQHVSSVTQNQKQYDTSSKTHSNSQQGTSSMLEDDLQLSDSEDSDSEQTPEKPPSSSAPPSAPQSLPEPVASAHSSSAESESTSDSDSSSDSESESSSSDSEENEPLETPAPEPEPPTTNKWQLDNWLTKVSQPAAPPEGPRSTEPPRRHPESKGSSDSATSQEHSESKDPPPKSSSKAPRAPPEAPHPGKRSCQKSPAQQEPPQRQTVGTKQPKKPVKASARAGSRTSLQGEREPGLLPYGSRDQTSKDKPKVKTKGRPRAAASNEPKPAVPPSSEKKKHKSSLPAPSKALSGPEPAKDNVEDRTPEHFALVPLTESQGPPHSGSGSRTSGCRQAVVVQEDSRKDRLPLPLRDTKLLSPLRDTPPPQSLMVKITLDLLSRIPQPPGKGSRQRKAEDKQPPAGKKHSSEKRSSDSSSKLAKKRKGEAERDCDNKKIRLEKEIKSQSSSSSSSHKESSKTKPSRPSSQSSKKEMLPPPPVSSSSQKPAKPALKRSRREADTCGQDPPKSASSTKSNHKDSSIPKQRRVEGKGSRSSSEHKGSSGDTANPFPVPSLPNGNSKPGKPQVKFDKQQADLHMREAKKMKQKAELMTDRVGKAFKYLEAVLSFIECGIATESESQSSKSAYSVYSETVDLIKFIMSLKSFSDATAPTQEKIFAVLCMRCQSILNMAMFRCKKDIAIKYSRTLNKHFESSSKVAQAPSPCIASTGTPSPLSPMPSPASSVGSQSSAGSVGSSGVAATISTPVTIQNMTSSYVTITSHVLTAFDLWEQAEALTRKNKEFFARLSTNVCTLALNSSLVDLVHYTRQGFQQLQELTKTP
UniProt Q9Y4X0, sequence (Q9Y4X0 whole entry, looked up): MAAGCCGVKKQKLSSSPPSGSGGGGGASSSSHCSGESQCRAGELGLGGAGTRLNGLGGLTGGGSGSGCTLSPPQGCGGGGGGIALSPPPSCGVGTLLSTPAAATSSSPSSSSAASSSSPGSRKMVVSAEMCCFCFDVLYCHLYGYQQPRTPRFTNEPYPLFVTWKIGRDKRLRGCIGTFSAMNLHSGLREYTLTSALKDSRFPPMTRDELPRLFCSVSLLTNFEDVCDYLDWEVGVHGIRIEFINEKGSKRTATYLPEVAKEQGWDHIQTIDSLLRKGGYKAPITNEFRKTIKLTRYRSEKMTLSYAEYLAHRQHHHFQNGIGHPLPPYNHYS
UniProt P42330, sequence (P42330 whole entry, looked up): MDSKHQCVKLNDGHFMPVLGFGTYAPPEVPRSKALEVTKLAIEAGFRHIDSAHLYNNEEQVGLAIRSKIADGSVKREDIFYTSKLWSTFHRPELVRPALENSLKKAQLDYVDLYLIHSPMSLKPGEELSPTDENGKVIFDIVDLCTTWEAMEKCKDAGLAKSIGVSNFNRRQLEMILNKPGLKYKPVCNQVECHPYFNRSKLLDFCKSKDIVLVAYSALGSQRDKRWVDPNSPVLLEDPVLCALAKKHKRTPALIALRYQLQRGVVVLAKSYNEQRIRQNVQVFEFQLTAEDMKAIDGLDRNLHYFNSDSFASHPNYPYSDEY
UniProt Q12797, sequence (Q12797 whole entry, looked up): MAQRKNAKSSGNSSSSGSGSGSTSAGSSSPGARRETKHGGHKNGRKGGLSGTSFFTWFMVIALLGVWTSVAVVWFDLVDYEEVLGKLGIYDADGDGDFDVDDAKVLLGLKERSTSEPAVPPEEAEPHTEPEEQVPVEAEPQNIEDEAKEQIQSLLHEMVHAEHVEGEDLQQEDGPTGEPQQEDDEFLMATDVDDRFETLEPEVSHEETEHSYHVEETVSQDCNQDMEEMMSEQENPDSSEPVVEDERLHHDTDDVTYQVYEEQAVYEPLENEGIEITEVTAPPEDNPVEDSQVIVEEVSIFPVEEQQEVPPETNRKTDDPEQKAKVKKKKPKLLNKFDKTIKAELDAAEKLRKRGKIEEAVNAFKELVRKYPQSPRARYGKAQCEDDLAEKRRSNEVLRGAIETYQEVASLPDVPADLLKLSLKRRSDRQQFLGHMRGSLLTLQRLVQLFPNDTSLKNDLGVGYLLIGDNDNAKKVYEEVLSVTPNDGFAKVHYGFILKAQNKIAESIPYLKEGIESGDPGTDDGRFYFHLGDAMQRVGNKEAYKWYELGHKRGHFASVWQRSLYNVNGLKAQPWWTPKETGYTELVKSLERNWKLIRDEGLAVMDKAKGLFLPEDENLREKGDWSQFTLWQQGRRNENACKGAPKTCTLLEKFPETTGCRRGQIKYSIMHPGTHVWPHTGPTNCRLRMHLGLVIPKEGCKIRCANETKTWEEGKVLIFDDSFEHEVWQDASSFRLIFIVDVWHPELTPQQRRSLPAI
UniProt P04083, sequence (P04083 whole entry, looked up): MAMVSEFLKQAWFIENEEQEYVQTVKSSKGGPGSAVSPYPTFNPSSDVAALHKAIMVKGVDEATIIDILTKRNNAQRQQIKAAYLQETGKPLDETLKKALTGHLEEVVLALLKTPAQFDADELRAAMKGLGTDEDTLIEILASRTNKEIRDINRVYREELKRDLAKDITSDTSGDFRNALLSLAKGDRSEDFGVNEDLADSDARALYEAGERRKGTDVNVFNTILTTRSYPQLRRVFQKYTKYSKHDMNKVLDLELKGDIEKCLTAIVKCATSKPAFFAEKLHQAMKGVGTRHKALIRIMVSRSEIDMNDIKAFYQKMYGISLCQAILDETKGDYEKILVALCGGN
UniProt Q9ULX6, sequence (Q9ULX6 whole entry, looked up): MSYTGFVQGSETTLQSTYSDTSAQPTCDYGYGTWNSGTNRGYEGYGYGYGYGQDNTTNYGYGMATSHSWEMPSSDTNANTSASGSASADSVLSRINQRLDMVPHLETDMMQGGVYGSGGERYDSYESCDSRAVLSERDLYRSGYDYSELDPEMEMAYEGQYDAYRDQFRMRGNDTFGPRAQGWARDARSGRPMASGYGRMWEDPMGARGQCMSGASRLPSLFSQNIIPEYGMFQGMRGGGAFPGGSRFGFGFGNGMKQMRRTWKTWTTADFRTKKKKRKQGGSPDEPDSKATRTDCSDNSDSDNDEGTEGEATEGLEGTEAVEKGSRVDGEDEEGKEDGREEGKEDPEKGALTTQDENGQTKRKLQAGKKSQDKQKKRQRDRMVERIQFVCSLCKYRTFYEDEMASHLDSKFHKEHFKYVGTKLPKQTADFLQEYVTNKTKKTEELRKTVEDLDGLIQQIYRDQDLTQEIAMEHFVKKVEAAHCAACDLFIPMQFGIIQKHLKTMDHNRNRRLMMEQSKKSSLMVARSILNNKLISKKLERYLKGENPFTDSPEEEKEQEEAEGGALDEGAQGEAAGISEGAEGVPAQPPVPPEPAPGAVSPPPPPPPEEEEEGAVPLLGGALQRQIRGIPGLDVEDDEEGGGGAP
UniProt Q9UG63, sequence (Q9UG63 whole entry, looked up): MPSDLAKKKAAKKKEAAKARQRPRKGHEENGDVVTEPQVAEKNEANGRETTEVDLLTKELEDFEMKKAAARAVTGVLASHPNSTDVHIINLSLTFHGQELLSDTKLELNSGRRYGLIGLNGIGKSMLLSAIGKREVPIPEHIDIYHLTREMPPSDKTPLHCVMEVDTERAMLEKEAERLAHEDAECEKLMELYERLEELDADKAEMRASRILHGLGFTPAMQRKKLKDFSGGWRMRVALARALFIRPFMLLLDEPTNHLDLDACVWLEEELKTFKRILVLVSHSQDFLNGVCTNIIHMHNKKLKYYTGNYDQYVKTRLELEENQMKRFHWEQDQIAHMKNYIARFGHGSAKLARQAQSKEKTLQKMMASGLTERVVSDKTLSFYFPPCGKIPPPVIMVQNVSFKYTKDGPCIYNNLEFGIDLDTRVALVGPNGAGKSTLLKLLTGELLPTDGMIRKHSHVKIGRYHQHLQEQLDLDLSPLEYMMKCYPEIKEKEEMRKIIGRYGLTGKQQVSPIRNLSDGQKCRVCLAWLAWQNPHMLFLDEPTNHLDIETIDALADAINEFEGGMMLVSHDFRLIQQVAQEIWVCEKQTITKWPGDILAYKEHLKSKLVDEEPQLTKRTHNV
UniProt Q5VST6, sequence (Q5VST6 whole entry, looked up): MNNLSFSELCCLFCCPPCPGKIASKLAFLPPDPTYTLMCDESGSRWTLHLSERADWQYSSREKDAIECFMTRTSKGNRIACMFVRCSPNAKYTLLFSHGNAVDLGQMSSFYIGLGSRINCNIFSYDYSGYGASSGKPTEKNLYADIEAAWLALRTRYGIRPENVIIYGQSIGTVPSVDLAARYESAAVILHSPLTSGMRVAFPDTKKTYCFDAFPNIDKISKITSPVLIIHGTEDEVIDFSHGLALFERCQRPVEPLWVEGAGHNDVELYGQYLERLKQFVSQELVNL

| Target | log2 fold change [1] | log2 fold change [2] | log2 fold change [3] | log2 fold change [4] | log2 fold change [5] | log2 fold change [6] | log2 fold change [7] | log2 fold change [8] | log2 fold change [9] | log2 fold change [10] | log2 fold change [11] | log2 fold change [12] | log2 fold change [13] | log2 fold change [14] | log2 fold change [15] | log2 fold change [16] | log2 fold change [17] | log2 fold change [18] | log2 fold change [19] | log2 fold change [20] |
| --- | --- | --- | --- | --- | --- | --- | --- | --- | --- | --- | --- | --- | --- | --- | --- | --- | --- | --- | --- | --- |
| AMD1 (UniProt P17707) | -0.031 | 0.464 (active) | -0.02 | -0.013 | -0.054 | 0.019 | -0.015 | 0.155 | -0.023 | -0.119 | 0.096 | -0.01 | 0.064 | 0.036 | -0.014 | 0.117 | -0.129 | 0.127 | 0.013 | -0.002 |
| AFF1 isoform 2 (UniProt P51825) | 0.136 | -0.028 | 0.078 | -0.02 | -0.001 | 0.037 | -0.047 | 0.023 | 0.02 | -0.002 | -0.059 | 0.007 | 0.033 | 0.068 | -0.043 | -0.023 | -0.307 | 0.125 | -0.015 | 0.029 |
| APOB (UniProt P04114) | -0.025 | -0.016 | -0.052 | -0.195 | 0.011 | -0.02 | -0.089 | 0.063 | -0.005 | -0.036 | -0.006 | 0.039 | 0.03 | -0.009 | 0.026 | -0.189 | -0.224 (active) | 0.092 | 0.029 | 0.024 |
| ACLY (UniProt P53396) | -0.002 | 0.003 | 0.001 | -0.011 | 0.02 | -0.02 | 0.014 | -0.014 | -0.012 | 0.054 | 0.017 | 0.01 | -0.003 | -0.035 | -0.031 | -0.003 | -0.049 | 0.026 | -0.007 | 0.016 |
| ABCF2 isoform 2 (UniProt Q9UG63) | -0.012 | 0.013 | 0.059 | 0.003 | 0.01 | 0.007 | -0.008 | -0.013 | 0.021 | 0.012 | 0.017 | 0.002 | -0.014 | -0.072 | -0.045 | 0.026 | -0.008 | -0.026 | 0 | 0.036 |
| AMMECR1 (UniProt Q9Y4X0) | -0.021 | -0.008 | 0.006 | -0.016 | 0.014 | 0.009 | -0.01 | -0.003 | -0.027 | -0.039 | 0.067 | 0 | 0.008 | -0.019 | -0.03 | -0.026 | -0.012 | 0.032 | 0 | 0.008 |
| AKR1C3 (UniProt P42330) | -0.033 | 0.016 | -0.028 | -0.003 | -0.039 | 0.011 | 0.247 (active) | 0.02 | -0.035 | 0.001 | 0.01 | 0.023 | -0.033 | 0.091 | -0.027 | -0.05 | -0.034 | 0.059 | 0.187 | 0.044 |
| AKAP8L (UniProt Q9ULX6) | 0 | -0.046 | 0.002 | -0.019 | 0.009 | -0.02 | 0.003 | -0.271 (active) | 0.046 | 0.032 | -0.003 | 0.033 | -0.066 | -0.036 | -0.042 | 0.019 | -0.042 | -0.01 | 0.002 | 0.013 |
| AP1G2 (UniProt O75843) | 0.012 | -0.087 | 0.069 | 0.013 | -0.121 | -0.109 | -0.156 | -0.011 | 0.023 | -0.027 | -0.057 | 0.044 | 0.011 | -0.014 | -0.053 | -0.003 | -0.007 | 0.032 | -0.032 | 0.022 |
| ACADS (UniProt P16219) | -0.006 | 0.031 | 0.004 | -0.026 | -0.002 | -0.041 | -0.022 | 0.004 | -0.027 | 0.018 | 0.023 | 0.017 | 0.006 | -0.039 | -0.016 | -0.02 | 0.016 | 0.003 | -0.026 | -0.026 |
| ABHD17B (UniProt Q5VST6) | 0.067 | -0.031 | -0.053 | -0.037 | -0.036 | -0.076 | 0.001 | 0.013 | 0.127 | 0.018 | 0.051 | -0.002 | -0.073 | 0.234 | 0.094 | -0.034 | 0.08 | 0.054 | 0.092 | -0.002 |
| ANKRD10 (UniProt Q9NXR5) | -0.076 | -0.172 | 0.005 | 0.042 | -0.023 | 0.046 | 0.004 | -0.008 | 0.046 | -0.085 | 0.056 | -0.035 | 0.137 |  | 0.1 | 0.115 | -0.19 | -0.022 | 0.017 | 0.01 |
| ASPH (UniProt Q12797) | 0.015 | -0.004 | -0.006 | -0.001 | -0.028 | 0.052 | 0.076 | -0.025 | 0.025 | 0 | 0.009 | 0.009 | -0.001 | 0.03 | 0.002 | -0.018 | 0.011 | -0.024 | 0.055 | 0.01 |
| ANXA1 (UniProt P04083) | -0.001 | 0.007 | -0.003 | 0.007 | 0.005 | -0.01 | 0.03 | -0.024 | 0.025 | -0.003 | -0.007 | -0.027 | -0.038 | -0.022 | -0.011 | 0.008 | 0.028 | 0.049 | -0.019 | 0.017 |
| ACIN1 (UniProt E7EQT4) | 0.049 | -0.033 | 0.123 | -0.052 | 0.028 | -0.017 | -0.052 | 0.094 | -0.03 | -0.002 | -0.057 | 0.026 | -0.021 | -0.011 | 0.045 | 0.048 | -0.321 | 0.127 | -0.016 | 0.047 |
| AKR1B1 (UniProt P15121) | 0.023 | -0.015 | 0.031 | -0.029 | -0.033 | -0.013 | 0.091 | -0.038 | 0.028 | 0.004 | 0.006 | 0.024 | 0.02 | 0.072 | -0.015 | 0.008 | -0.054 | 0.116 | 0.065 | -0.012 |
